Data: the supplement of paper PMC13380429

What was measured:
[1] = test system: Vero E6 infected with SARS-CoV-2; assay: morphology score (similarity to uninfected cells); higher = more like uninfected cells; conditions: 24 h
[2] = test system: Vero E6 infected with SARS-CoV-2; assay: SARS-CoV-2 infection rate relative to infected DMSO; higher = more infection, active = 60 or less; conditions: 24 h

Structure (SMILES) | morphology score [1] | SARS-CoV-2 infection rate [2]
NC(=O)CCCCn1ccc(/N=C(\N)NCC(F)(F)F)n1 (10 µM) | 0.00958 | 100% (inactive)
CN1c2cc3c(cc2N=C(c2ccc(C(=O)O)cc2)c2ccccc21)C(C)(C)CCC3(C)C (0.833333 µM) | -0.141 | 107% (inactive)
O=C(Nc1cnc(Cl)nc1)c1ccc(F)c(F)c1 (10 µM) | 0.0439 | 101% (inactive)
O=C(NN1C(=O)[C@@H]2[C@@H]3C=C[C@@H]([C@H]4C[C@@H]34)[C@@H]2C1=O)c1ccc(C(F)(F)F)cc1 [tecovirimat] (10 µM) | -0.108 | 102% (inactive)
C=CC(=O)Nc1cc(Nc2nccc(-c3cn(C)c4ccccc34)n2)c(OC)cc1N(C)CCN(C)C [osimertinib] (10 µM) | -0.27 | 110% (inactive)
O=C(O)c1ccc(-n2nc(-c3ccccc3O)nc2-c2ccccc2O)cc1 [deferasirox] (0.833333 µM) | 0.0304 | 114% (inactive)
CCNC(=O)[C@@H]1CCCN1C(=O)[C@H](CCCNC(=N)N)NC(=O)[C@H](CC(C)C)NC(=O)[C@@H](CC(C)C)NC(=O)[C@H](Cc1ccc(O)cc1)NC(=O)[C@H](CO)NC(=O)[C@H](Cc1c[nH]c2ccccc12)NC(=O)[C@H](Cc1c[nH]cn1)NC(=O)[C@@H]1CCC(=O)N1 [leuprolide] (10 µM) | -0.258 | 118% (inactive)
CCOC(=O)N[C@@H]1CC[C@@H]2[C@@H](C1)C[C@H]1C(=O)O[C@H](C)[C@H]1[C@H]2/C=C/c1ccc(-c2cccc(F)c2)cn1 [vorapaxar] (10 µM) | 0.209 | 106% (inactive)
C[C@H](O)[C@H](O)[C@H]1CNc2nc(N)[nH]c(=O)c2N1 [sapropterin] (10 µM) | -0.0335 | 95.5% (inactive)
Nc1ccc(C(=O)Oc2ccccc2)c(O)c1 [phenyl-aminosalicylate] (10 µM) | 0.0987 | 104% (inactive)
O=C(O)c1c2ccccc2cc2ccccc12 [9-anthracenecarboxylic-acid] (10 µM) | 0.252 | 89.5% (inactive)
O=C(O)CCNC(=O)c1ccccc1 [betamipron] (10 µM) | 0.00831 | 118% (inactive)
CC(C)(C)C#Cc1cc(N(C(=O)[C@H]2CC[C@H](C)CC2)[C@H]2CC[C@@H](O)CC2)c(C(=O)O)s1 (10 µM) | -0.117 | 107% (inactive)
CN1c2ccccc2C(NCCCCCCC(=O)O)c2ccc(Cl)cc2S1(=O)=O (centres undefined) [tianeptine] (10 µM) | 0.237 | 104% (inactive)
COc1c(N2CCNC(C)C2)c(F)cc2c(=O)c(C(=O)O)cn(C3CC3)c12 (centres undefined) [gatifloxacin] (10 µM) | 0.0682 | 104% (inactive)
COc1cc(C(C)=O)ccc1OCCCN1CCC(c2noc3cc(F)ccc23)CC1 [iloperidone] (10 µM) | -0.112 | 111% (inactive)
Cn1c(=O)c2c(ncn2CCOC(=O)C(C)(C)Oc2ccc(Cl)cc2)n(C)c1=O [etofylline-clofibrate] (10 µM) | -0.162 | 114% (inactive)
CCO[C@@H](Cc1ccc(OCCn2c(C)ccc2-c2ccc(SC)cc2)cc1)C(=O)O [saroglitazar] (10 µM) | 0.336 | 92% (inactive)
CCCC[P+](CCCC)(CCCC)Cc1ccc(NC(=O)[C@H](Cc2ccc3ccccc3c2)N/C(=N/C2CCCCC2)NC2CCCCC2)cc1 (10 µM) | 0.122 | 92% (inactive)
O=C(c1c2ccccc2cc2ccccc12)N1CCC(N2CCC[C@@H](C(=O)N3CCOCC3)C2)CC1 (10 µM) | 0.0309 | 93.5% (inactive)
C=CC(=O)N1CCC(Oc2cc3c(Nc4ccc(Cl)c(Cl)c4F)ncnc3cc2OC)CC1 [poziotinib] (10 µM) | -0.0962 | 108% (inactive)
CCOC(=O)C1=CCCC[C@H]1S(=O)(=O)Nc1ccc(F)cc1Cl [resatorvid] (10 µM) | 0.0683 | 99.5% (inactive)
COC(=O)[C@]12CCC(C)(C)C[C@H]1[C@H]1C(=O)C=C3[C@@]4(C)C=C(C#N)C(=O)C(C)(C)[C@@H]4CC[C@@]3(C)[C@]1(C)CC2 [Bardoxolone Methyl] (10 µM) | -0.259 | 107% (inactive)
Cc1cc(C(=CNc2ccc(Cl)cc2)C(=O)Nc2ccc(Cl)cc2)on1 (10 µM) | 0.005 | 103% (inactive)

Structure (SMILES) | morphology score [1] | SARS-CoV-2 infection rate [2]
C=CCN1CCc2cc(O)c(O)cc2[C@H](c2ccccc2)C1 (10 µM) | -0.0101 | 95% (inactive)
CCCc1ncc(C[n+]2ccccc2C)c(N)n1 [amprolium] (10 µM) | -0.0897 | 104% (inactive)
FC(F)(F)Oc1ccc2nc(-c3ccc(OCCOCCOc4ccc(-c5nc6ccc(OC(F)(F)F)cc6[nH]5)nc4)cn3)[nH]c2c1 (10 µM) | -0.247 | 116% (inactive)
CC(=O)N(O)C/C=C/c1cccc(Oc2ccccc2)c1 (10 µM) | 0.0937 | 97.5% (inactive)
NNCCc1ccccc1 [phenelzine] (10 µM) | 0.113 | 102% (inactive)
Cc1cccc(C)c1NC(=O)C1CCCCN1C (centres undefined) [mepivacaine] (10 µM) | 0.171 | 97.5% (inactive)
Cc1ccc(CNc2ncnc3ccc(-c4ccc(CO)o4)cc23)o1 (10 µM) | 0.497 | 106% (inactive)
Cc1nn(C)c2nc(NNC(=O)Nc3cc(Cl)nc(Cl)c3)cc(C(C)C)c12 (10 µM) | 0.0785 | 108% (inactive)
CCCCNc1ncc2c(-c3ccc(CN4CCN(C)CC4)cc3)cn([C@H]3CC[C@H](O)CC3)c2n1 (10 µM) | -0.164 | 119% (inactive)
c1cc(-c2cnn3cc(-c4ccc(N5CCNCC5)cc4)cnc23)c2cccnc2c1 (0.833333 µM) | -0.148 | 103% (inactive)
Cc1noc2c1-c1ccccc1C(c1ccc(Cl)cc1)=N[C@H]2CC(N)=O (10 µM) | -0.0562 | 108% (inactive)
N#Cc1ccncn1 [4-pyrimidinecarbonitrile] (10 µM) | 0.0783 | 97% (inactive)
Clc1cccc(/C=N/N=C/c2cccc(Cl)c2)c1 [3,3'-dichlorobenzaldazine] (10 µM) | 0.288 | 99% (inactive)
O=C/C=C/c1ccccc1 [cinnamaldehyde] (10 µM) | -0.0291 | 104% (inactive)
O=C(O)c1ccc2cc(-c3ccc(O)c(C45CC6CC(CC(C6)C4)C5)c3)ccc2c1 (0.833333 µM) | 0.226 | 87.5% (inactive)
CCOc1ccc(C[C@H]2NC(=O)CCSSC[C@@H](C(=O)N3CCC[C@H]3C(=O)N[C@@H](CCCN)C(=O)NCC(N)=O)NC(=O)[C@H](CC(N)=O)NC(=O)[C@H]([C@@H](C)O)NC(=O)[C@H]([C@@H](C)CC)NC2=O)cc1 [atosiban] (10 µM) | 0.175 | 91% (inactive)
Cc1cccc(C)c1-n1c(=O)c2cnc(Nc3ccc(N4CCN(C)CC4)cc3)nc2n2c3ccccc3nc12 (0.833333 µM) | -0.0551 | 104% (inactive)
CC[C@H](C)[C@@H]1NC(=O)[C@H](Cc2ccc(O)cc2)NC(=O)[C@@H](N)CSSC[C@@H](C(=O)N2CCC[C@H]2C(=O)N[C@@H](CC(C)C)C(=O)NCC(N)=O)NC(=O)[C@H](CC(N)=O)NC(=O)[C@H](CCC(N)=O)NC1=O [oxytocin] (10 µM) | -0.0591 | 110% (inactive)
C[C@]12CCC(=O)C=C1CC[C@@H]1[C@@H]2[C@@H](O)C[C@@]2(C)[C@H]1CC[C@]2(O)C(=O)COP(=O)(O)O [hydrocortisone-phosphate] (10 µM) | -0.00553 | 98.5% (inactive)
CC[C@H](C)C(=O)O[C@H]1C[C@H](O)C=C2C=C[C@H](C)[C@H](CC[C@@H](O)C[C@@H](O)CC(=O)O)[C@H]21 (10 µM) | 0.0616 | 106% (inactive)
COc1cc2c(cc1Cc1cccc(Cl)c1F)c(=O)c(C(=O)O)cn2[C@H](CO)C(C)C [elvitegravir] (10 µM) | 0.0588 | 107% (inactive)
CC(CN(C)C)C(C)(O)Cc1ccc(Cl)cc1 (centres undefined) [clobutinol] (10 µM) | 0.00198 | 109% (inactive)
CCn1c(-c2nonc2N)nc2c(C#CC(C)(C)O)ncc(OC[C@H]3CCCNC3)c21 (10 µM) | 0.337 | 105% (inactive)
